This is one part of a sample in which the strongest signals are shown more often than they occur.
Key:
Assay in all cases: glycan array binding signal (z-score within array); higher = stronger binding
Conditions in all cases: glycan notation: IUPAC condensed, linker removed
[1] = biological target: GlcNAc(a1-4)Gal(b1-4)GlcNAc
Outline: (§1)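 From the Consortium for Functional Glycomics database, 3228 arrays were curated, keeping only those whose protein sequence was available. Binding is given as a within-array Z-score averaged across arrays sharing a protein sequence and across linkers. Negative Z-scores can be read as non-binding.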

[2] = biological target: GlcNAc(a1-4)Gal(b1-4)GlcNAc(b1-3)Gal(b1-4)GlcNAc(b1-3)Gal(b1-4)GlcNAc
Outline: as §1

[3] = biological target: GlcNAc(b1-2)[GlcNAc(b1-4)]Man(a1-3)[GlcNAc(b1-2)Man(a1-6)]Man(b1-4)GlcNAc(b1-4)GlcNAc
Outline: as §1

[4] = biological target: GlcNAc(b1-2)[GlcNAc(b1-6)]Man(a1-6)[GlcNAc(b1-2)Man(a1-3)]Man(b1-4)GlcNAc(b1-4)GlcNAc
Outline: as §1

[5] = biological target: GlcNAc(b1-2)[GlcNAc(b1-6)]Man(a1-6)[GlcNAc(b1-2)Man(a1-3)]Man(b1-4)GlcNAc(b1-4)[Fuc(a1-6)]GlcNAc
Outline: as §1

[6] = biological target: GlcNAc(b1-3)Gal(b1-4)GlcNAc(b1-3)Gal(b1-4)GlcNAc
Outline: as §1

[7] = biological target: GlcNAc(b1-3)Gal(b1-4)GlcNAc(b1-3)Gal(b1-4)GlcNAc(b1-2)Man(a1-3)[GlcNAc(b1-3)Gal(b1-4)GlcNAc(b1-3)Gal(b1-4)GlcNAc(b1-2)Man(a1-6)]Man(b1-4)GlcNAc(b1-4)GlcNAc
Outline: as §1

[8] = biological target: GlcNAc(b1-3)Gal(b1-4)GlcNAc(b1-3)Gal(b1-4)GlcNAc(b1-3)GalNAc
Outline: as §1

[9] = biological target: GlcNAc(b1-3)Gal(b1-4)GlcNAc(b1-3)[GlcNAc(b1-3)Gal(b1-4)GlcNAc(b1-3)]GalNAc
Outline: as §1

GlcNAc(b1-3)Man = biological target: GlcNAc(b1-3)Man
Outline: as §1

[10] = biological target: GlcNAc(b1-6)Gal(b1-4)GlcNAc
Outline: as §1

GlcNAc(b1-6)GalNAc = biological target: GlcNAc(b1-6)GalNAc
Outline: as §1

Kdn(a2-3)Gal(b1-4)Glc = biological target: Kdn(a2-3)Gal(b1-4)Glc
Outline: as §1

[11] = biological target: Man(a1-2)Man(a1-6)[Man(a1-3)]Man(a1-6)[Man(a1-2)Man(a1-2)Man(a1-3)]Man
Outline: as §1

Man(a1-3)[Man(a1-6)]Man = biological target: Man(a1-3)[Man(a1-6)]Man
Outline: as §1

[12] = biological target: Neu5Ac(a2-3)Gal(b1-3)GalNAc
Outline: as §1

[13] = biological target: Neu5Ac(a2-3)Gal(b1-3)GlcNAc(b1-3)Gal(b1-3)GlcNAc
Outline: as §1

[14] = biological target: Neu5Ac(a2-3)Gal(b1-3)GlcNAc(b1-6)GalNAc
Outline: as §1

[15] = biological target: Neu5Ac(a2-3)Gal(b1-4)GlcNAc(b1-3)Gal
Outline: as §1

[16] = biological target: Neu5Ac(a2-3)Gal(b1-4)GlcNAc(b1-3)Gal(b1-3)GlcNAc
Outline: as §1

[17] = biological target: Neu5Ac(a2-3)Gal(b1-4)GlcNAc(b1-3)Gal(b1-4)GlcNAc(b1-3)[Neu5Ac(a2-3)Gal(b1-4)GlcNAc(b1-3)Gal(b1-4)GlcNAc(b1-6)]GalNAc
Outline: as §1

[18] = biological target: Neu5Ac(a2-6)Gal(b1-4)GlcNAc(b1-2)Man(a1-3)[Neu5Ac(a2-6)Gal(b1-4)GlcNAc(b1-2)Man(a1-6)]Man(b1-4)GlcNAc(b1-4)[Fuc(a1-6)]GlcNAc
Outline: as §1

[19] = biological target: Neu5Ac(a2-6)Gal(b1-4)GlcNAc(b1-2)Man(a1-6)[Man(a1-3)]Man(b1-4)GlcNAc(b1-4)GlcNAc
Outline: as §1

[20] = biological target: Neu5Ac(a2-6)Gal(b1-4)GlcNAc(b1-3)Gal(b1-4)GlcNAc(b1-3)GalNAc
Outline: as §1

[21] = biological target: Neu5Ac(a2-6)Gal(b1-4)GlcNAc(b1-3)Gal(b1-4)[Fuc(a1-3)]GlcNAc(b1-3)Gal(b1-4)[Fuc(a1-3)]GlcNAc
Outline: as §1

[22] = biological target: Neu5Ac(a2-6)Gal(b1-4)GlcNAc(b1-3)[Neu5Ac(a2-6)Gal(b1-4)GlcNAc(b1-6)]GalNAc
Outline: as §1

[23] = biological target: Neu5Ac(a2-6)Gal(b1-4)GlcNAc6S
Outline: as §1

Neu5Ac(a2-8)Neu5Ac = biological target: Neu5Ac(a2-8)Neu5Ac
Outline: as §1

[24] = biological target: Neu5Ac(b2-6)Gal(b1-4)GlcNAc
Outline: as §1

[25] = biological target: Neu5Ac9Ac(a2-6)Gal(b1-4)GlcNAc
Outline: as §1

[26] = biological target: Neu5Gc(a2-6)Gal(b1-4)GlcNAc
Outline: as §1

B1: PpFlo1 (Pichia pastoris) (protein)
chain: MGSSHHHHHHSSGLVPRGSHMQESGDGDISDSAYACDIDATRYDGFNATIYEFQPGDGRLTRDPVFMSTGYLNRTQLHSITGVTDPGFSIYTPGVPTTTLYGIPNVNWENLLLELKGYFRAEVSGDYGLSLRNIDDSAILFFGKETAFQCCNENSISNEASTDYSLFTIFRQEGDETTNLDSFTYTQYLEAGKYYPVRTFFVNIERHAVFNFTMTLPDGTELTDFHNYIYQFGALDEEQCQA
With B1 the “glycan array binding signal (z-score)” value [1] was 0.008, the “glycan array binding signal (z-score)” value [2] was 0.046 and the “glycan array binding signal (z-score)” value [3] was -0.171. The “glycan array binding signal (z-score)” value [4] was -0.18, the “glycan array binding signal (z-score)” value [5] was 0.03 and the “glycan array binding signal (z-score)” value [6] was 0.551. The “glycan array binding signal (z-score)” value [7] was 0.609, the “glycan array binding signal (z-score)” value [8] was -0.514 and the “glycan array binding signal (z-score)” value [9] was -0.39. The “glycan array binding signal (z-score)” value (GlcNAc(b1-3)Man) was 1.9, the “glycan array binding signal (z-score)” value [10] was -0.375 and the “glycan array binding signal (z-score)” value (GlcNAc(b1-6)GalNAc) was -0.373. The “glycan array binding signal (z-score)” value (Kdn(a2-3)Gal(b1-4)Glc) was -0.2, the “glycan array binding signal (z-score)” value [11] was -0.565 and the “glycan array binding signal (z-score)” value (Man(a1-3)[Man(a1-6)]Man) was -0.074. The “glycan array binding signal (z-score)” value [12] was -0.261, the “glycan array binding signal (z-score)” value [13] was -0.308 and the “glycan array binding signal (z-score)” value [14] was -0.067. The “glycan array binding signal (z-score)” value [15] was -0.31, the “glycan array binding signal (z-score)” value [16] was -0.004 and the “glycan array binding signal (z-score)” value [17] was 0.078. The “glycan array binding signal (z-score)” value [18] was 0.148, the “glycan array binding signal (z-score)” value [19] was -0.445 and the “glycan array binding signal (z-score)” value [20] was -0.424. The “glycan array binding signal (z-score)” value [21] was 0.701, the “glycan array binding signal (z-score)” value [22] was 0.261 and the “glycan array binding signal (z-score)” value [23] was 2.26. The “glycan array binding signal (z-score)” value (Neu5Ac(a2-8)Neu5Ac) was 0.146, the “glycan array binding signal (z-score)” value [24] was 0.76 and the “glycan array binding signal (z-score)” value [25] was -0.44. The “glycan array binding signal (z-score)” value [26] was 0.

Reference: the supplement of paper PMC8728848
